Bioassay records as filed in PubChem BioAssay.
Compounds with a hit are over-represented: about 3.9% of the library has one in this group of screens.
Autofluor counter = compound fluorescence in toxin protease inhibitor counterscreen. fluorescence intensity (test concentration not listed). AID 624483. actives 3.1% (n = 360,000). compound autofluorescence counterscreen, microsphere flow cytometry; stronger effect = higher value; in the data active means fluorescence intensity above about 16000; inconclusive means no clear call, values can overlap the other calls
3CLpro inhibitor = SARS-CoV 3CLpro protease inhibition | P0C6X7 | recombinant SARS-CoV 3CLpro, quenched FRET peptide cleavage | inhibition, % at 6 µM | actives 0.14% (n = 290,000) | AID 1706; in the data active means inhibition above about 12%
Anthrax LF inh2 = inhibitors of Bacillus anthracis lethal factor protease. P15917. multiplex microsphere protease cleavage assay, LF. inhibition, % at 10 µM. actives 0.12% (n = 360,000). AID 588501; further: plate controls were buffer without enzyme for full effect and enzyme alone for no effect
BoNT-F LC inh = blocks Botulinum neurotoxin F light chain protease. Multiplex microsphere protease cleavage assay, flow cytometry. actives 0.22% (n = 360,000). inhibition, % at 10 µM. AID 588497; in the data active means inhibition above about 35%, passing the limit was not always enough; inconclusive means no clear call, values can overlap the other calls; further: plate controls were buffer without enzyme for full effect and enzyme alone for no effect
BoNT-A LC inh2 = blocks Botulinum neurotoxin A light chain protease; multiplex microsphere protease substrate cleavage, flow cytometry; actives 0.17% (n = 360,000); inhibition, % at 10 µM; further: plate controls were buffer without enzyme for full effect and enzyme alone for no effect
CCHF vOTU inh = blocks the CCHF virus ovarian tumor domain protease | actives 0.55% (n = 370,000) | CCHFV vOTU protease, Pep-AMC fluorescence | inhibition, % at 11.5 µM; in the data active means inhibition above about 30%; further: 0% = vehicle wells with enzyme and 100% = no enzyme wells
The depositor's hits bear a star; ? = inconclusive; nt = not tested or not shown. Unless noted, no stated cut-off is given here; in the data, active means inhibition above about 30%; inconclusive means no clear call, values can overlap the other calls; inactive means below that.

SMILES | Autofluor counter | 3CLpro inhibitor | Anthrax LF inh2 | BoNT-F LC inh | BoNT-A LC inh2 | CCHF vOTU inh
CN(c1ccc(Cl)cc1)c1cc(=O)n(C)c2ccccc12 | 4663 | 4 | -3 | 23 | 1 | 18
CCSc1nc2sc3c(c2c(=O)n1-c1ccccc1)CCN(C(C)C)C3 | 6785 | 1 | 4 | 46* | 57* | -12
O=C1C2C3C=CC(C3=C(c3ccccc3)c3ccccc3)C2C(=O)N1Cc1ccccc1 (stereo not drawn) | 3178 | -1 | -4 | -8 | 0 | -5
O=C(NCc1ccc(F)cc1)C1CCCN(C(=O)Nc2ccccc2)C1 (stereo not drawn) | 19569* | -4 | -4 | -1 | ? | -9
N=c1occ(C(=O)c2cc(F)ccc2O)cc1C(=O)NC1CCCCC1 | 4399 | 3 | 2 | 0 | 0 | 7
COC(=O)c1ccccc1NC1=C/C(=N\S(=O)(=O)c2ccc(C(=O)O)cc2)c2ccccc2C1=O | 4516 | 6 | -3 | 4 | 1 | nt
CCOc1ccc(C(=O)N2CCC(C(=O)c3ccc4c(c3)OCCO4)CC2)cc1 | 17361* | 7 | 1 | 0 | 1 | -2
CCn1c(CN2CCN(C(=O)c3ccco3)CC2)nc2c1c(=O)n(C)c(=O)n2C | 21356* | -2 | 1 | 5 | ? | 4
Nc1cc(N)nc(SCc2nnnn2-c2ccc(Cl)cc2)n1 | 2100 | -6 | -2 | -6 | 0 | 2
S=c1nc(C2CCCCC2)[nH][nH]1 | 17098* | -2 | -5 | -6 | -3 | nt
O=S(=O)(c1cccc(-c2nnc(-c3cccnc3)o2)c1)N1CCCCC1 | 19643* | -1 | 0 | 1 | ? | -9
CN(C)CCNc1nc(-c2ccco2)c2c(c1C#N)CC(C)(C)OC2 | 24132* | 1 | 2 | -1 | -2 | -26
O=C1c2ccccc2C(=O)N1CCCc1nc2ccccc2c(=O)n1CCCn1ccnc1 | 19567* | -5 | 1 | -12 | -9 | -6
CC(=O)c1ccc(S(=O)(=O)Nc2ccc(C(=O)NCC(c3ccco3)N3CCCC3)cc2)cc1 (stereo not drawn) | 3944 | nt | -2 | -1 | -1 | -7
Cn1cc(C2(c3c[nH]c4ccccc34)CCN(C(=O)OC(C)(C)C)CC2)c2ccccc21 | nt | nt | nt | nt | nt | 17
COC(=O)c1c(C(=O)OC)c(-c2ccccc2)n2c1CCC2 | 8324 | 3 | 0 | -11 | -1 | nt
CCC(CC)N=C1NS(=O)(=O)c2cc([N+](=O)[O-])ccc21 | 4823 | -1 | -3 | -2 | -1 | 8
CNc1ccc(Br)cc(C(=O)/C=C/c2cc(OC)ccc2OC)c1=O | 17230* | 0 | 28 | 15 | 24 | -1
CCOC(=O)c1c(NC(C)=O)sc2c1CCC(C=O)=C2Sc1ccccc1 | 7887 | -1 | 41* | 40* | 50* | 14
COc1ccc(NC(=O)Nc2ccc(Br)cn2)cc1OC | 17621* | -3 | -3 | -13 | -4 | 28
O=C(CCCn1c(=S)[nH]c2cc3c(cc2c1=O)OCO3)NC1CC1 | 22975* | 3 | -1 | -2 | -1 | 12
O=C(c1nsc(Cl)c1Cl)N1CCCCC1 | 20635* | 8 | -1 | 0 | 0 | 6
CC(C(=O)NCC1CCCO1)N(C(=O)c1snc(C(N)=O)c1N)c1ccccc1 (stereo not drawn) | 23246* | 6 | -1 | 1 | 0 | -10
COc1ccc(C(=O)NNC(=O)CSc2nnc(COc3ccccc3)n2C)cc1 | 16210* | -1 | -7 | -2 | 0 | 4
Cc1ccc(-c2nnn(CC(=O)N(Cc3ccccc3)C(C(=O)NC(C)(C)C)c3ccncc3)n2)o1 (stereo not drawn) | 20840* | 0 | -2 | 4 | -1 | nt
SMILES | Autofluor counter | 3CLpro inhibitor | Anthrax LF inh2 | BoNT-F LC inh | BoNT-A LC inh2 | CCHF vOTU inh
CN1CCN(NC(=O)c2cc([N+](=O)[O-])cc([N+](=O)[O-])c2)CC1 | 18837* | -1 | 1 | -2 | 2 | 2
COc1ccccc1C(=O)NCC(=O)NCCCN1CCOCC1 | 3753 | nt | -12 | -2 | 1 | 10
CN1CCN(c2ccccc2NC(=O)COc2ccc(Br)cc2)CC1 | 21142* | 3 | -2 | 2 | 4 | 7
O=C1Nc2ccccc2CCC1Sc1nnc(-c2ccc(Cl)cc2)s1 (stereo not drawn) | 24726* | -3 | -2 | -4 | -3 | 5
c1ccc(CCc2nn3c(Cn4nnc5ccccc54)nnc3s2)cc1 | 4342 | 1 | -1 | -23 | -1 | -18
CCN1C(=O)C(CC(=O)Nc2ccc(OC)cc2)N(Cc2cccs2)C1=S (stereo not drawn) | 16912* | 2 | -2 | -4 | ? | 3
CCOC(=O)CSc1nc2ccsc2c(=O)n1C1CCN(C(=O)OCC)CC1 | 8035 | 2 | -4 | 0 | 0 | nt
CCOc1ccccc1-n1c(SCC(N)=O)nnc1-c1ccccc1 | 16659* | 4 | 1 | -4 | ? | -13
Cc1cc(C)n(CC(C)NCc2cn[nH]c2-c2cccc3ccccc23)n1 (stereo not drawn) | 4538 | 1 | 1 | -2 | 0 | 8
CCCCNC(=O)CCCCn1c(=S)[nH]c2c([nH]c3ccc(OC)cc32)c1=O | 4172 | 0 | 7 | 3 | 0 | 8
COCCOC(=O)C1=C(C)N=C2SCCC(=O)N2C1c1cccc(Br)c1 (stereo not drawn) | 17065* | 2 | 1 | -6 | -3 | 2
COC(=O)CN1C(=O)C(C)(C)Oc2ccc(C(=O)NC3CC3)cc21 | 22838* | -1 | 0 | -3 | ? | -3
O=S(=O)(c1ccccc1C(F)(F)F)N1CCN(S(=O)(=O)c2ccccc2C(F)(F)F)CC1 | 22001* | -9 | -3 | 3 | 1 | 19
CC(=O)c1ccc(N(CC(=O)NC2CCS(=O)(=O)C2)S(=O)(=O)c2ccc(C)cc2)cc1 (stereo not drawn) | 3538 | nt | 6 | 16 | 0 | 5
CCOc1ccccc1NC(=O)c1ccc(NC(=O)C2CCCO2)cc1 (stereo not drawn) | 5662 | 1 | 0 | 2 | 1 | 8
COc1ccc(C(=O)N2CCN(c3ccc(N4CCOCC4)nn3)CC2)cc1OC | 6154 | nt | -1 | -4 | 1 | -45
CCC(Oc1ccccc1F)C(=O)Nc1ccc2c(c1)n(C)c(=O)n2C (stereo not drawn) | 4019 | 4 | -7 | 38* | 2 | -11
CCN(CC)Cc1c(C(=O)N/N=C/c2ccncc2)nnn1-c1nonc1N | 3423 | 1 | 4 | -19 | 1 | -8
O=C(CSCC(=O)Nc1cccc2ccccc12)Nc1cccc2ccccc12 | 4775 | 5 | 2 | -10 | 0 | -9
CCOC(=O)c1c(-c2ccc(C)o2)csc1NC(=S)NC(=O)N(C)C | 18614* | -4 | -1 | 8 | 6 | 15
Cc1ccc(NC(=O)CSc2nc(=O)cc(N)n2-c2ccccc2)cc1 | 4224 | 3 | 1 | -2 | 0 | 5
CCOC(=O)N1CCC(NC(=O)C2CCN(C(=O)N3CC(C)Oc4ccc(C)cc43)CC2)CC1 (stereo not drawn) | 9229 | 1 | 0 | -3 | 0 | -6
CCN1C(=O)/C(=C/C=C2\C=CN(CC)c3ccccc32)SC1=S | 6742 | 1 | 16 | -9 | 41* | 11
COc1ccc(NC(=O)COC(=O)c2cc(OC)c(OC)cc2NC(=O)c2ccco2)cc1OC | 21054* | 4 | -3 | -2 | 0 | -1
Cc1nc2c([nH]c3ccc(Br)cc32)s1 | 20775* | 6 | -1 | 0 | 0 | -2
Cc1c(Cl)cccc1NC(=O)Cn1c(-c2ccc(F)cc2)noc1=O | 4546 | 3 | -4 | -4 | -1 | 5
CC(c1ccccc1)N1C(=O)c2cccnc2C1=O (stereo not drawn) | 3691 | -1 | 1 | ? | 2 | -4
CS(=O)(=O)n1nc(-c2ccc(Cl)cc2)nc1SCc1ccccc1 | 24875* | 3 | -1 | -6 | -4 | -14
